# From PubChem
# In the library only some 4.3% were active in any assay of this set; here they are far more common.
# PfHsp40 rescue: rescue of PfHsp40-mediated yeast toxicity | S. cerevisiae expressing PfHsp40, growth rescue, ATP luminescence | growth rescue, % at 12.5 µM | 0.68% of 340,000 active; in the data active means growth rescue above about 28%, passing the limit was not always enough; inconclusive means no clear call, values can overlap the other calls;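 further: yeast W303a lacking pdr1 and pdr3 grown in galactose medium; growth measured after three days at 30 °C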
# MazF activator: MazEF (E. coli) toxin RNase activation. P0AE70. FAM/BHQ RNA-DNA oligo cleavage fluorescence, 5 h. activation, % at 20 µM. 0.32% of 350,000 active; in the data active means activation above about 50%
# Target sequence (P0AE70 whole entry, looked up): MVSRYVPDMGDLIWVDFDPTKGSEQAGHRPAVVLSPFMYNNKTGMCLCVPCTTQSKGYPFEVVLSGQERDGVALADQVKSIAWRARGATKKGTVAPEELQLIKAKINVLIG
# Anthrax LF prot: blocks Bacillus anthracis lethal factor protease | AID 588501 | inhibition, % at 10 µM | P15917 | 0.12% of 360,000 active | multiplex microsphere protease cleavage assay, LF
# BoNT-A LC inh2: BoNT A light chain protease inhibition; multiplex microsphere protease substrate cleavage, flow cytometry; inhibition, % at 10 µM; 0.17% of 360,000 active; AID 588499
# BoNT-F LC inh: inhibitors of Botulinum neurotoxin F light chain protease; inhibition, % at 10 µM; Multiplex microsphere protease cleavage assay, flow cytometry; 0.22% of 360,000 active; in the data active means inhibition above about 35%, passing the limit was not always enough; inconclusive means no clear call, values can overlap the other calls
# Bead autofluor: compound fluorescence in toxin protease inhibitor counterscreen; compound autofluorescence counterscreen, microsphere flow cytometry; active compounds read high; fluorescence intensity (test concentration not listed); 3.1% of 360,000 active; in the data active means fluorescence intensity above about 16000; inconclusive means no clear call, values can overlap the other calls
# Hits are given with their value; i = inactive; ? = inconclusive; nt = no result shown. Unless noted, no stated cut-off is given here; in the data, active means inhibition above about 30%; inconclusive means no clear call, values can overlap the other calls; inactive means below that.
SMILES,PfHsp40 rescue,MazF activator,Anthrax LF prot,BoNT-A LC inh2,BoNT-F LC inh,Bead autofluor
COc1cccc(/C=C(/C#N)c2ccc(F)cc2)c1OCc1cccc(C(=O)O)c1,i,i,i,i,i,i
Cc1cc(C)cc(CC2CC(=O)N(c3ccc4c(c3)OCCO4)C2=O)c1 (stereo unspecified),i,i,i,i,i,i
Cc1oc(-c2ccc(Cl)cc2)nc1CN1CCC(C(=O)NCc2ccco2)CC1,i,i,i,i,i,i
CCCCn1c(SCC(=O)NCc2ccco2)nc2ccccc2c1=O,i,i,nt,nt,nt,nt
O=c1c2cc(N3CCOCC3)ccc2[nH]c(=S)n1CCCN1CCCCCC1,i,i,i,?,i,21083
COC(=O)C1=C(C)N=C2SCCC(=O)N2C1c1cccs1 (stereo unspecified),i,i,i,i,i,i
CCc1[nH]nc(C(=O)NC2CCCc3c2cnn3-c2cc(C)cc(C)c2)c1C (stereo unspecified),i,i,i,i,i,i
CCC(C(=O)OC)(C(=O)OC)c1ccc([N+](=O)[O-])cc1,i,i,i,i,i,i
CCOC(=O)CN1C(=O)CSc2ccccc21,i,i,i,i,i,24381
COc1ccc2nc(SCC(=O)Nc3cc(C)on3)c(C#N)cc2c1,i,i,i,i,i,i
COc1ccccc1NC(=O)CSc1nnc(CC(=O)Nc2cccc(C(F)(F)F)c2)n1C,i,i,i,i,i,20559
Cc1ccc(-n2ncc(-c3n[nH]c(=S)o3)c2N)cc1C,nt,i,i,i,i,i
COc1cc(/C=C/C(=O)/C=C(O)/C=C/c2ccc(O)c(OC)c2)ccc1O,?,i,i,32.1,i,i
NNC(=O)c1nc(Cl)c(Cl)c(N)c1Cl,i,i,i,i,i,i
O=C1c2cccnc2C(=O)N1Cc1ccco1,i,i,i,i,i,i
O=C(Nc1ccc(N2CCCC2)cc1)c1cccc(F)c1,i,i,i,i,i,19303
CCOc1ccc(Cl)cc1S(=O)(=O)N1CCC(C(=O)NCc2cccnc2)CC1,i,i,i,i,i,i
CCOC(=O)C1=C(C)N(c2ccc(C)cc2)C(=O)/C1=C\c1cccs1,i,i,i,i,i,16417
COc1ccc(N2CCN(C(c3cc4cc(C)ccc4[nH]c3=O)c3nnnn3Cc3ccccc3)CC2)cc1 (stereo unspecified),i,i,i,i,i,20480
O=C(N/N=C/c1ccco1)C1CCCC1,i,i,i,i,i,i
O=C(CSc1ncn[nH]1)Nc1ccc2c(c1)OCCO2,i,i,i,i,i,23582
COc1ccccc1/C=C1\SC(=S)N(CCC(=O)NNC(=O)c2ccccc2O)C1=O,105,i,i,i,i,i
CCn1c(SCC(=O)Nc2nc(-c3ccc(C)cc3)cs2)nnc1-c1ccccc1O,86,i,i,i,i,i
O=C(C1CCCN(S(=O)(=O)Cc2ccccc2)C1)N1CCC(Cc2ccccc2)CC1 (stereo unspecified),i,i,i,i,i,21341
Cn1c(SC/C=C/c2ccccc2)nnc1-c1cnccn1,i,i,i,i,i,i
SMILES,PfHsp40 rescue,MazF activator,Anthrax LF prot,BoNT-A LC inh2,BoNT-F LC inh,Bead autofluor
CCCSC1=C(C#N)C(c2ccc(Cl)cc2Cl)CC(=O)N1 (stereo unspecified),i,i,i,i,i,24553
O=C(Nc1cc(Cl)cc(Cl)c1)C1CCC(=O)N1Cc1ccccc1Cl (stereo unspecified),i,i,i,i,i,21909
CC1CC(=O)Nc2ccccc2N1C(=O)COc1cc(Cl)ccc1Cl (stereo unspecified),i,i,i,i,i,i
CCCCN1CC(COCc2ccccc2)Oc2cccc(Oc3cc(C)c(C)c(C)c3)c2S1(=O)=O (stereo unspecified),i,i,i,i,i,i
CN(C)C(=O)CSc1nnc(CCCCCNC(=O)OC(C)(C)C)o1,i,i,?,?,?,?
COc1ccc(Cl)cc1NC(=O)C/C(C)=N/NC(=O)COc1ccc(C)cc1,i,i,i,i,i,i
O=C(COC(=O)c1ccc([N+](=O)[O-])o1)NCc1ccc(F)cc1,222.6,i,i,i,i,i
O=C(c1cccnc1)N1CCC2CC1c1c(Cl)cccc12 (stereo unspecified),nt,i,i,i,i,i
O=C(OCCN1C(=O)c2cccc3c(N4CCOCC4)ccc(c23)C1=O)c1ccc(Cl)cc1,i,i,i,34,i,i
Cc1cc(NC(=O)Cn2nnc3sc4c(c3c2=O)CCC(C(C)(C)C)C4)no1 (stereo unspecified),i,i,i,?,i,24311
Cc1ccc2c(c1)=N/C(=N\c1[nH]c(O)c3ccccc13)N=2,nt,58,i,i,i,i
O=C(Oc1ccc(N(C(=O)c2ccncc2)S(=O)(=O)c2cccs2)cc1)c1ccncc1,i,i,i,i,i,i
Cc1ccc(NC(=O)CC2S/C(=N/N=C/C=C/c3ccccc3)NC2=O)cc1Cl (stereo unspecified),i,54.8,i,i,i,i
CC(C)C1=C2OC(N)=C(C#N)C(C#N)=C2C(C)CC1 (stereo unspecified),i,i,i,i,i,22045
CCOc1cc(S(=O)(=O)NC2CC(C)(C)NC(C)(C)C2)ccc1Cl,123,i,i,i,i,i
c1ccc(CN2CCC3CC2c2ccc(N4CCOCC4)cc23)cc1 (stereo unspecified),nt,i,i,i,i,i
COc1ccccc1Nc1ncccc1C(=O)NCc1ccccc1,i,i,i,i,i,20309
CCn1c(C)c(C(C)=O)cc(C#N)c1=O,i,i,i,i,i,i
CN(CC(=O)Nc1c(Cl)cccc1Cl)C(=O)CNC(=O)c1ccc2ccccc2c1,i,i,i,i,i,i
CCCC(=O)Nc1ccc(C(=O)NNC(=S)NC(=O)c2cccs2)cc1,i,i,i,i,i,i
Cc1cc(C(F)(F)F)n(-c2nc(C(=O)Nc3cccnc3)cs2)n1,i,i,i,i,i,i
Cc1c(C(=O)Oc2cccc3ccccc23)cnn1-c1ccccc1,34,i,i,i,i,i
CC(=O)c1cnn(-c2ccccc2)c1C,i,i,i,i,i,i
CSc1ccccc1C(=O)NC1CCCCCC1,i,i,i,i,i,20204
CCCCCC(=O)Nc1c(-c2cccs2)c(=O)c2ccccc2n1C,i,i,i,i,i,16847
COc1ccc(C(=O)Nc2cc(C(C)=O)c(/C=C/N(C)C)oc2=O)cc1,i,i,i,i,i,16251
COc1ccccc1N(C(=O)c1snc(C(N)=O)c1N)C(C(=O)NCCC(C)C)c1ccco1 (stereo unspecified),i,i,i,i,i,18096
Cc1cc([N+](=O)[O-])ccc1-c1ccc(C2Nc3ccccc3C(=O)N2O)o1 (stereo unspecified),168,i,i,i,i,i
CN(C(=O)CSc1nnc(-c2ccc(OC(F)F)cc2)n1N)C1CCS(=O)(=O)C1 (stereo unspecified),i,i,i,i,i,i
C[C@H]1CN([C@@H](C)CO)S(=O)(=O)c2ccc(Br)cc2O[C@@H]1CN(C)C(=O)Cc1cccnc1,nt,i,i,i,i,i
